Reference: the supplement of paper PMC4206467

system: Perkinsus marinus PRA240; assay: ATP content (proliferation) relative to DMSO control; higher = more parasite growth (less inhibition); details: 20 µM; 4 days
Method: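 Perkinsus marinus PRA240 trophozoites (2-5x10^6 cells/ml, 100 µl, 96-well) were exposed once to MMV Malaria Box compounds at 20 µM (0.1% DMSO) in triplicate. ATP content (ATPlite bioluminescence) was read at day 4 post-exposure and normalised to DMSO + cells control wells (100% activity). Compounds were identified by joining plate and well to the Malaria Box list.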

| Compound | ATP content [%] |
| --- | --- |
| CN(N=O)C1=C(NC2CCCCC2)C(=O)c2ccccc2C1=O | 45.9 |
| O=C(CCc1ccco1)NC1CCN(CC2(c3ccc(Cl)cc3)CCC2)CC1 | 103 |
| COc1ccc(CN2CCN(Cc3ccccc3)CC2)c(O)c1 | 194 |
| COc1cc(CNCCc2ccc(Cl)cc2)cc(OC)c1O | 130 |
| Oc1ccc(Br)cc1CN1CCN(Cc2ccc(Cl)cc2)CC1 | 129 |
| Oc1ccc(C(=C(Cl)Cl)c2ccc(O)cc2)cc1 | 137 |
| CCOc1c(Cl)cc(CNC(C)C(O)c2ccccc2)cc1OC (stereo not given) | 75.7 |
| Oc1ccc(Br)cc1CN1CCN(Cc2cccc(F)c2)CC1 | 95.2 |
| CCOc1cc(CNC(C)C(O)c2ccccc2)cc(Cl)c1OCC (stereo not given) | 120 |
| CCCCCCc1cc(O)c2c3c(c(=O)oc2c1)CCC(C)C3 (stereo not given) | 33.1 |
